Test results taken from PubChem BioAssay AID488841 (Sanford-Burnham Center for Chemical Genomics, 2010).
Hit rate of the full screen: of about 1,400 compounds, about 380 (27%) were called active.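 Rule for the calls: active = mean inhibition above 50% across duplicate retests at 10 µM; inactive = the rest.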 Some of the results follow.

Assay: yeast NALP1 reporter signal suppression – S. cerevisiae, luminescence, single concentration, NALP1 inhibitor project, confirmation (AID 488841);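 note: plate controls were DMSO in galactose medium for no effect and cells in plain SD medium for full effect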
Settings: S. cerevisiae NALP1/ASC/Caspase-1 reporter, beta-gal luminescence; at 10 µM; hits give high values

inhibition, inactive:
CCOc1c(Cl)cc(CNCC(C)C)cc1OC 32.7%
Cc1nc(NC(=O)/C=C/c2ccccc2)n[nH]1 40.7%
CCOC(=O)c1c(C)[nH]c(C(=O)COC(=O)c2oc3ccccc3c2C)c1C 23.3%
COC(=O)c1c(NC(=O)C2CCCO2)sc2c1CCC2 (stereo not drawn) 39.9%
COc1cc(OC)c(-c2nnc(-c3ccc(OC)c(OC)c3OC)o2)cc1OC 31.9%
COc1ccc(NC(=O)C2CCN(C(=O)c3ccc(OC)cc3)CC2)cc1 18.7%
CCCC(CCC)c1nc2ccncc2[nH]1 27.4%
O=C(/C=C/c1ccc(F)cc1)NCCc1ccc2c(c1)OCCO2 49.3%
CC1=CCC2C(=O)N(Cc3ccccc3)C(=O)C2C1 (stereo not drawn) 24.9%
COc1ccc(-c2nc3c(c(=O)[nH]c(=O)n3Cc3ccccc3)n2C)cc1 27.9%
N#CC1=C(N)Oc2n[nH]c(-c3cccs3)c2C1C1CCCCC1 (stereo not drawn) 35.7%
CCN1CCN(c2cc3c(cc2F)c(=O)c(C(=O)O)cn3C2CC2)CC1 14.2%
COc1ccc(N=c2cc(-c3ccc(OC)cc3)oc3ccccc23)cc1 49.6%
COC1=C(N)C(=O)c2nc(-c3nc(C(=O)O)c(C)c(-c4ccc(OC)c(OC)c4O)c3N)ccc2C1=O 33.7%
CCOC(=O)C[N+](CC)(CC)CC#Cc1ccccc1 15.1%
O=C(NCc1ccc(F)cc1)c1cc(-c2ccco2)on1 33%
CCN(CC)c1ccc(/C=N/OC(C)C(=O)Nc2ccc(C)cc2)cc1 (stereo not drawn) 41%
COc1ccc(OC)c(S(=O)(=O)Nc2ccc(O)c3ccccc23)c1 32.9%
Cc1cc(C)cc(OCc2nnc(SCC(=O)OC(C)C)o2)c1 47%
C#CCCCCCCC#CCN(C)C 28.6%
CCN(CC)S(=O)(=O)c1ccc2[nH]c(=O)cc(C(=O)Nc3ccc(C)c(S(=O)(=O)N(CC)CC)c3)c2c1 27.6%
COc1ccc(C(=O)NCc2ccccc2)cc1S(=O)(=O)N1CCCc2ccccc21 32.7%
CCCc1[nH]nc2c1C(c1ccoc1)C(C#N)=C(N)O2 (stereo not drawn) 37.9%
Cc1ccc2nc(N(CCCN(C)C)C(=O)CCc3ccccc3)sc2c1 46.8%
O=c1c2c(C(F)(F)F)cc(C(F)(F)F)nc2[nH]n1-c1ccccc1 37.9%
Cc1ccc(CN2CCN(/N=C/c3ccc(C(F)(F)F)cc3)CC2)c(C)c1 49%
Cc1cc(C=C2C(=O)c3ccccc3C2=O)c(C)n1C 39%
COc1ccc(OCCCC(=O)Oc2ccc(OC)cc2)cc1 42.6%
CN(C)S(=O)(=O)c1ccc(N2CCCC2)c(C(=O)Nc2nc3ccccc3s2)c1 36.7%
CN(C)c1ccc(/C=N/NC(=O)c2nnn(-c3nonc3N)c2CN(C)c2ccccc2)cc1 25.6%
CCC(C)C(=O)N1c2ccccc2C(=C2SC(C(=O)OC)=C(C(=O)OC)S2)C(=S)C1(C)C (stereo not drawn) 40%
N/C(Cc1ccccc1)=N\OC(=O)c1cccc2ccccc12 39.9%
Cc1sc(NC(=O)c2cc3ccccc3oc2=O)c(C(=O)OC(C)C)c1-c1ccccc1 28.5%
Cc1ccc(F)cc1NCC(=O)Nc1ccc(Br)cc1 47.6%
Cc1nc(C)c(/C(O)=C/c2nc3ccccc3oc2=O)s1 44.5%
CC(/C=N/NC(=O)CCn1nnc2ccccc21)=C\c1ccccc1 38.2%
Cc1cc(OCCN2CCCC2)cc(C(C)C)c1 34.4%
O=C(c1cccc([N+](=O)[O-])c1)n1nc(-c2ccccc2)nc1NCc1ccccc1 37%
CCC(C)NCCOc1cccc(Br)c1 (stereo not drawn) 26.1%
COc1ccc(-c2[nH]ncc2CN2CCC(OCc3ccccn3)CC2)c(F)c1 23.8%
Cc1ccc(C)c(NC(=O)c2ccc(OC(=O)c3ccco3)cc2)c1 36.8%

inhibition, active:
CC(C)(C)n1nc(-c2ccc(F)cc2)c2c(N)ncnc21 91.7%
O=C(NC(=S)Nc1cccnc1)c1cc2ccccc2o1 55.4%
COc1ccc(OCCCC(=O)NCCc2ccccc2)cc1 60.8%
CCCCCOc1ccc(Br)cc1CSC(=N)N 57.2%
CCc1ccc(S(=O)(=O)/N=C2/C=C(Sc3ncn[nH]3)C(=O)c3ccccc32)cc1 86.3%
Cc1cc(C(=O)COC(=O)c2ccc[nH]c2=O)c(C)n1-c1ccccc1 58.6%
COc1ccc(/C=C2\COc3ccccc3C2=O)cc1OC 72.8%
COc1ccc(CC2(C)OC(c3ccc(C)cc3)=NN2C(C)=O)cc1 (stereo not drawn) 55.5%
CC(C)(C)OC(=O)NCCCCCc1nnc(SCc2ccccc2)o1 56.6%
CCN1/C(=C\c2ccc3ccccc3[n+]2CC)Sc2cc(C)ccc21 98.2%
CC(=O)c1ccc(NC(=O)Nc2ccc(Cl)cc2)cc1 53.4%
O=C1O/C(=C/c2ccccc2)c2ccccc21 73.8%
Cc1cccc(/C=C/C(=O)c2ccc(NC3=NCCCS3)cc2)c1 62%
COCCCN(CCCN)Cc1ccco1 73.2%
CCn1ncc(C(=O)Nc2cccc(Cl)c2)c1C 53.8%
COc1ccc(NC(=O)CC2Sc3ncnn3C2=O)cc1 (stereo not drawn) 59%
COc1ccc(CCNCc2ccc(OCc3ccccc3)cc2)cc1 78.5%
COc1ccc(/C=C2/CCc3ccccc3C2=O)cc1OC 59.9%
CN(C)CCCN(C(=O)c1ccc2c(c1)CCCC2)c1nc2ccc(Cl)cc2s1 78.2%
O=C(c1nnsc1S(=O)c1ccc(Cl)cc1)N1CCOCC1 (stereo not drawn) 76.7%
O=C1/C(=C/c2ccccc2)CCCc2ccccc21 57.9%
O=C(N/N=C/c1ccc2c(c1)OCO2)c1cccs1 51.4%
